According to PubChem BioAssay (Tox21):
Inconclusive results are not listed. Activity calls are given as the source filed them. Unless noted, calls come from the whole dose curve; as a rule, active = well fitted curve in the direction sought with a large enough effect in the repeat runs; inconclusive = weak or mixed curves; inactive = no such curve, though single readings can be large; an effect the other way counts as inactive or inconclusive.

Columns and labels:
[1] = qHTS assay for small molecule agonists of the p53 signaling pathway (AID 651631; calls by dose curve; note: nearly all actives have a fitted effect of over 15% in size)
Summary of the method: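 Fluorescence intensity from cleaved LiveBLAzer B/G substrate (2 h, room temperature) served as the signal. Beforehand, HCT-116 reporter cells bearing p53 response elements were treated 16 h at 37 °C with DMSO-dissolved compounds.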

[2] = qHTS assay for small molecules that induce genotoxicity in human embryonic kidney cells expressing luciferase-tagged ATAD5 (AID 651632); note: nearly all actives have a fitted effect of over 15% in size
Summary of the method: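 Luminescent reporter readout, HEK293T ATAD5-luc line: 16 hr drug exposure (37C, 5% CO2) followed by Amplite, 30 min RT.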

[3] = qHTS assay for small molecule agonists of the p53 signaling pathway - cell viability (AID 651633; calls by dose curve;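 note: p53RE-bla HCT reporter cells with a stable beta-lactamase p53 reporter; nearly all actives have a fitted effect of over 30% in size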)
Summary of the method: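 p53RE-bla cells, seeded at 4,000 per well and rested 5 h at 37 C/5% CO2, received compounds in DMSO for 16 h at 37 C. CellTiter-Glo was then added, and luminescence was read after 30 min at room temperature to gauge cytotoxicity.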

[4] = qHTS assay for small molecules that induce genotoxicity in human embryonic kidney cells expressing luciferase-tagged ATAD5 - cell viability (AID 651634; calls by dose curve; note: nearly all actives have a fitted effect of over 25% in size)
Summary of the method: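 Viability read: CellTiter-Fluor fluorescence, 30 min at 37C. Cells: HEK293T, luciferase-tagged ATAD5. Exposure: 15.5 hr, 37C, 5% CO2, compound or DMSO vehicle.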

[5] = qHTS assay for small molecule disruptors of the mitochondrial membrane potential - cell viability (AID 720634; calls by dose curve;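 note: human HepG2 liver cancer cells; nearly all actives have a fitted effect of over 20% in size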)
Summary of the method: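 HepG2, 1 hr compound, 37 C. ATP luminescence via CellTiter-Glo, 30 min RT, same well as m-MPI.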

[6] = qHTS assay to test for compound auto fluorescence at 590 nm (red) in HepG2 cells (AID 720674)
Summary of the method: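 Rose Bengal sodium served as the red fluorophore standard. HepG2 monolayers (overnight attachment, MEM with 10% FBS) were exposed to test compounds for 1 hr at 37 C and read at Ex 540/Em 590 nm.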

[7] = qHTS assay to test for compound auto fluorescence at 535 nm (green) in HepG2 cells (AID 720675)
[8] = qHTS assay to test for compound auto fluorescence at 460 nm (blue) in HEK293 cells (AID 720678)
Summary of the method: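 HEK293 cells (2,000/well, medium with 10% dialyzed FBS) attached 4-5 hr, then exposed to compound overnight at 37C, 5% CO2. Blue fluorescence read at 405/460 nm, with triamterene as reference fluorophore.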

[9] = qHTS assay to test for compound auto fluorescence at 590 nm (red) in HEK293 cells (AID 720679)
Summary of the method: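 HEK293 cells (2,000/well, 10% dialyzed FBS) attached 4-5 hr, then dosed with compound or DMSO and incubated overnight at 37C, 5% CO2. Red fluorescence read at 540/590 nm, Rose Bengal sodium as reference fluorophore.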

[10] = qHTS assay to test for compound auto fluorescence at 535 nm (green) in HEK293 cells (AID 720680)
[11] = qHTS assay to test for compound auto fluorescence at 460 nm (blue) in HEK293 cell free culture (AID 720681)
Summary of the method: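 Test compounds were pinned into cell-free culture medium (DMEM with 10% FBS) and fluorescence was read directly at Ex/Em 405/460 nm. Signals were expressed as fluorescence equivalents of triamterene, with DMSO vehicle as control.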

[12] = qHTS assay to test for compound auto fluorescence at 535 nm (green) in HEK293 cell free culture (AID 720682)
Summary of the method: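 Intrinsic compound fluorescence is measured in culture medium containing 10% FBS, with excitation at 485 nm and detection at 535 nm, referenced to fluorescein.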

[13] = qHTS assay to test for compound auto fluorescence at 590 nm (red) in HEK293 cell free culture (AID 720683)
Summary of the method: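 Tox21 10K library compounds were pinned into cell-free DMEM with 10% FBS and fluorescence was read at excitation 540 nm. Activity is expressed as Rose Bengal sodium equivalency.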

[14] = qHTS assay to test for compound auto fluorescence at 590 nm (red) in HepG2 cell free culture (AID 720684)
Summary of the method: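 Red fluorescence (540 nm excitation, 590 nm emission) was measured after compound transfer into cell-free MEM supplemented with 10% FBS. Values are equivalencies against Rose Bengal sodium.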

[15] = qHTS assay to test for compound auto fluorescence at 460 nm (blue) in HepG2 cell free culture (AID 720685)
Summary of the method: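 Compound (23 nL) or DMSO pinned into cell-free MEM with 10% FBS; blue fluorescence read at 405/460 nm excitation/emission, expressed as auto-fluorescence equivalency to triamterene.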

[16] = qHTS assay to test for compound auto fluorescence at 535 nm (green) in HepG2 cell free culture (AID 720686)
[17] = molecular target: Glucocorticoid receptor (Homo sapiens) (UniProt P04150); experiment: qHTS assay to identify small molecule agonists of the glucocorticoid receptor (GR) signaling pathway (AID 720691; active = well fitted activation curve with a large enough effect in the signal ratio in the repeat runs, not every such curve was filed as active; the % refers to the signal ratio); conditions: GR-bla HeLa, beta-lactamase reporter ratio, 18 h; activation: at 62.4 µM (top of the series)
Summary of the method: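 qHTS in GR-bla HeLa cells: 4 h settling at 37 C/5% CO2, 18 h compound incubation at 37 C, 2 h LiveBLAzer B/G FRET substrate at room temperature, fluorescence intensity measured.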

[18] = molecular target: Glucocorticoid receptor (Homo sapiens) (UniProt P04150); experiment: qHTS assay to identify small molecule antagonists of the glucocorticoid receptor (GR) signaling pathway (AID 720692; active = well fitted inhibition curve with a large enough effect in the signal ratio in the repeat runs, not every such curve was filed as active; the % refers to the signal ratio)
Summary of the method: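 Inhibition of glucocorticoid signalling is measured in HeLa cells with a GRE-controlled beta-lactamase reporter; cells are co-treated with compound and 5 nM dexamethasone (final) for 18 h before FRET substrate readout.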

[19] = qHTS assay to test for compound auto fluorescence at 460 nm (blue) in HepG2 cells (AID 720687)
Summary of the method: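 Cells (2,000/well in MEM with 10% FBS) attached overnight at 37 C, then were exposed to compound or DMSO for 1 hr at 37 C, 5% CO2. Fluorescence read at Ex/Em 405/460 nm, expressed as triamterene-equivalent signal.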

[20] = qHTS assay for small molecule disruptors of the mitochondrial membrane potential (AID 720635)
Summary of the method: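 HepG2 cells (2,000/well) attached overnight at 37C, then took compound for 1 hr at 37C, 5% CO2. Mito-MPS dye was added for 30 min; fluorescence was read at 490/535 nm (monomers) and 540/590 nm (aggregates).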

Measured: Potency

Glucocorticoid receptor (Homo sapiens), sequence (P04150 whole entry, looked up): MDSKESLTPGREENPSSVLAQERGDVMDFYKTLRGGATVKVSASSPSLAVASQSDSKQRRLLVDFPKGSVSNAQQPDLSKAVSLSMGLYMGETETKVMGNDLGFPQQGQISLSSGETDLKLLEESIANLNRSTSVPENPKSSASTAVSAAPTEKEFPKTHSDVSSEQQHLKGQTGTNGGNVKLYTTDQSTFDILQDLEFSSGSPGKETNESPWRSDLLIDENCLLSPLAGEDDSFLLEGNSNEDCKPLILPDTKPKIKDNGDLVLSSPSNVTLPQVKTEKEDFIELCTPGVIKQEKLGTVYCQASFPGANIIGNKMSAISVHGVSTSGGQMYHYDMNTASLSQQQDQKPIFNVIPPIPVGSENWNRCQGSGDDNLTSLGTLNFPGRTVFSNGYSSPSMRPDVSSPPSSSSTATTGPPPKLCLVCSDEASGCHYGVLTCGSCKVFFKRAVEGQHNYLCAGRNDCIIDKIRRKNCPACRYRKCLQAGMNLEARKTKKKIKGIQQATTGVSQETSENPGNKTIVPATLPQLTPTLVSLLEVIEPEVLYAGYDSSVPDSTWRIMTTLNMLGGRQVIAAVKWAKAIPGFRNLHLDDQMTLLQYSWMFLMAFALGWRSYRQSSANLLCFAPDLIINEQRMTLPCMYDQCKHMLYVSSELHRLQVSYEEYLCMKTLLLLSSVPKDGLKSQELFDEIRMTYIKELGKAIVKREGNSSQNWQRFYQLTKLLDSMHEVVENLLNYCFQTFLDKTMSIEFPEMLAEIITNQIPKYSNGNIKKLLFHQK

CN(C)CCOCCN(C)C
not listed: [19] | [20]
inactive: all other assays above

COc1ccc(Cl)cc1C(=O)NCCc1ccc(S(=O)(=O)NC(=O)NC2CCCCC2)cc1
not listed: [8] | [17] | [18] | [19] | [20]
inactive: all other assays above

Cc1cnc(C(=O)NCCc2ccc(S(=O)(=O)NC(=O)NC3CCCCC3)cc2)cn1
not listed: [15] | [18] | [20]
inactive: all other assays above

CCCC(C)=O
not listed: [20]
inactive: all other assays above

CC(O)COCC(C)O (configuration not stated)
not listed: [8] | [15] | [20]
inactive: all other assays above

CCC(O)OCCCOC (configuration not stated)
not listed: [8] | [18] | [20]
inactive: all other assays above

CCCCOC(=O)COc1ccc(Cl)cc1Cl
not listed: [17] | [18]
inactive: all other assays above

C[C@H]1C[C@@H]2[C@H]([C@@H](O)C[C@@]3(C)[C@H]2CC[C@]3(O)C(=O)CO)[C@@]2(C)C=CC(=O)C=C12
not listed: [17] | [18] | [19] | [20]
inactive: all other assays above
